From PubChem BioAssay come the findings set out here.

“And” between values parts separate entries of the source, which are not always exact repeats. Identical values can stand only once. The source made the active and inactive calls. Unless noted, no rule for the calls is given here.

Assay [1] can be described thus: circadian clock period modulators, cell-based, LOPAC library, luminescence reporter (AID 2774).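 Also: values are relative to mean of DMSO wells on each plate.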 The settings on record: circadian reporter cells, at 7 µM, actives lie on both sides.
The test system of assay [2] is Hepatitis C virus NS3 helicase. Description: HCV NS3 helicase inhibitors, primary screen, biochemical, fluorescence polarization, LOPAC1280 library (AID 687035; in the data active = inhibition above about 37%). The settings on record: Purified HCV NS3 helicase, Cy5-dT15 ssDNA binding fluorescence polarization; stronger effect = higher value; concentration not given here.
Assay [3] in a line: Cy5 fluorescence quenching or enhancement artefacts, artefact control for HCV NS3 helicase inhibitor project, biochemical, LOPAC1280 (AID 687037). The settings on record: Cy5-DNA-NS3h complex fluorescence interference counterscreen. In general terms: A counterscreen serves to expose hits that act by an unwanted route or on another target.
For assay [4], the system named is Aerobactin synthetase IucA (Klebsiella pneumoniae). Description: IucA aerobactin synthetase inhibitors, biochemical, Tocris library, absorbance (AID 1345561).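 Also: 100% = enzyme without compound and 0% = no enzyme.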 The settings on record: purified IucA enzyme assay, absorbance (OD) read-out; stronger effect = lower value;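 tested at 8 µM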.
Assay [5] is described as follows: sensitizers of A549 cells to miR-34 induction, primary screen, imaging, A549 dox-inducible miR-34, nuclei and caspase counts (AID 1347080;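 active = compounds whose cell count with miR-34 switched on is under 0.7 times the count with it off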). The settings on record: A549 miR-34 inducible, Hoechst nuclei count, 48 h.
Assay [6] in a line: phospholipid biosynthesis inhibitors in animal cells, primary screen, cell-based, LOPAC library, screen 4 (AID 1347384). The settings on record: phospholipid biosynthesis inhibition screen, at 10 µM.
A short description of assay [7]: viability rescue of complex I mutant cybrids, primary screen, cell-based, galactose medium, ATP luminescence (AID 1645843;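 active = z-score of at least 1.8 in each of two replicates, scored against plate mean and spread of sample wells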;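 also: positive z means more ATP and so rescue of galactose-driven cybrid death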). To be noted: complex I mutant cybrid cells, 72 h, stronger effect = higher value.
The test system of assay [8] is Aerobactin synthetase IucA (Klebsiella pneumoniae, hypervirulent). Description: IucA enzyme inhibition, biochemical, LOPAC library, absorbance readout (AID 1346212).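 Also: 100% = no compound wells and 0% = no enzyme wells.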 The settings on record: IucA enzyme assay, absorbance (OD) readout; stronger effect = lower value;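 tested at 8 µM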.
[9] abbreviates: measured here: relative caspase fold change +Dox/-Dox.
Setting [10] is: measured here: total cells with miR-34 induction, stronger effect = lower value.
The mark [11] stands for this setting: measured here: total cells without miR-34 induction.
Where [12] appears, read: stronger effect = lower value, cell number ratio, induced over uninduced.

What is called inhibition is the relative decrease from the control value, in per cent. As a reminder, the remaining activity is the signal under treatment as a percentage of the control signal. With `CC(N)Cc1c[nH]c2ccc(OCc3cccs3)cc12` (configuration not stated), in assay [1], the period change was -0.015 h (inactive). Besides, the inhibition in assay [2] is -2% (inactive). In addition, the fluorescence ratio (interference) in assay [3] is 0.9 (inactive). For the same compound, in assay [4], the remaining activity is 105% (inactive). The fold change in assay [5] (stronger effect = lower value) is 1.09 (inactive) and 1.04 (inactive) and 0.983 (inactive); in assay [5] (setting [9]), 0.892 and 0.841 and 0.895. Also, the cell count was 9650 and 5700 and 7970 in assay [5] (setting [10]); 8810 and 5500 and 8110 in assay [5] (setting [11]). For the same compound, the outcome in assay [6] was inactive. In addition, the z-score in assay [7] is -0.655 (inactive) and -0.22 (inactive).
Consider `C=CCN1CC[C@]23c4c5ccc(O)c4O[C@H]2/C(=N/NC(=O)c2ccccc2)CC[C@@]3(O)[C@H]1C5`, for which the period change in assay [1] was 0.215 h (inactive). Further, the remaining activity was 115% (inactive) in assay [4] and 116% (inactive) in assay [8]. The fold change in assay [5] (stronger effect = lower value) is 0.994 (inactive); in assay [5] (setting [9]) it was 0.667. Further, the cell count in assay [5] (setting [10]) is 9120; in assay [5] (setting [11]) it was 9170. Further, the z-score in assay [7] was -0.33 (inactive).
Take `COc1ccc(CNC(=O)/C=C/c2ccc3[nH]cc(CCN(C)C)c3c2)cc1`: the period change in assay [1] was 0.1 h (inactive). Further, in assay [2], the inhibition is -1% (inactive). For the same compound, in assay [3], the fluorescence ratio (interference) is 1 (inactive). The results for the remaining activity in assay [4] and in assay [8] were 97.5% (inactive) and 111% (inactive), respectively. In addition, the fold change in assay [5] (stronger effect = lower value) was 1.08 (inactive) and 0.935 (inactive); in assay [5] (setting [9]), 1.56 and 0.859. The cell count is 9510 and 8680 in assay [5] (setting [10]); 8780 and 9280 in assay [5] (setting [11]). Also, the z-score in assay [7] is -0.155 (inactive) and -0.415 (inactive).
`CCCN(CCC)C1CCc2cccc(O)c2C1` (configuration not stated): the period change in assay [1] was -0.07 h (inactive). The inhibition in assay [2] was 2% (inactive). For the same compound, the fluorescence ratio (interference) in assay [3] is 1 (inactive). In addition, in assay [4], the remaining activity is 106% (inactive). The fold change is 0.975 (inactive) and 0.957 (inactive) in assay [5] (stronger effect = lower value); 0.862 and 0.742 in assay [5] (setting [9]). The cell count was 10400 and 8490 in assay [5] (setting [10]); 10700 and 8870 in assay [5] (setting [11]). In assay [6], the compound was classed as inactive. In addition, the z-score in assay [7] is 0.025 (inactive) and -0.42 (inactive).
On to `N[C@@H](Cn1oc(=O)[nH]c1=O)C(=O)O`, for which the inhibition in assay [2] was -2% (inactive). Further, in assay [3], the fluorescence ratio (interference) was 1 (inactive). In addition, the remaining activity in assay [4] is 106% (inactive); in assay [8] it was 109% (inactive). Further, the fold change in assay [5] (setting [12]) was 0.917 (inactive); in assay [5] (setting [9]), 0.755. Also, the cell count in assay [5] (setting [10]) is 8070; in assay [5] (setting [11]), 8800. Further, in assay [6], the outcome was inactive. In assay [7], the z-score is -0.215 (inactive).
As for `O=C1Nc2ccccc2C2(CCN(CCc3ccc(C(F)(F)F)cc3)CC2)O1`, in assay [4], the remaining activity was 102% (inactive). The fold change in assay [5] (setting [12]) is 1.06 (inactive); in assay [5] (setting [9]), 0.675. The cell count in assay [5] (setting [10]) was 4790; in assay [5] (setting [11]), 4500. Also, the z-score in assay [7] is -0.66 (inactive).
For the compound `Cc1ncc(CN2CC=C(c3ccccc3)CC2)c(N)n1`, the remaining activity in assay [4] was 92.9% (inactive). In addition, the fold change was 0.973 (inactive) in assay [5] (setting [12]) and 1.21 in assay [5] (setting [9]). Further, the cell count in assay [5] (setting [10]) stood at 8940; in assay [5] (setting [11]), 9190. Also, in assay [7], the z-score is -0.505 (inactive).
`CCNC(=O)[C@H]1O[C@@H](n2cnc3c(N)ncnc32)[C@H](O)[C@@H]1O`: the results for the remaining activity in assay [4] and in assay [8] were 122% (inactive) and 120% (inactive), respectively. Also, the fold change in assay [5] (setting [12]) was 0.978 (inactive); in assay [5] (setting [9]) it was 0.831. Also, the cell count in assay [5] (setting [10]) is 8940; in assay [5] (setting [11]), 9140. Besides, the z-score in assay [7] was -0.23 (inactive).
On to `NC(C(=O)O)c1cc(=O)[nH]o1` (configuration not stated), for which the period change in assay [1] was 0.025 h (inactive). Moreover, the inhibition in assay [2] is -1% (inactive). Moreover, the fluorescence ratio (interference) in assay [3] is 0.9 (inactive). The remaining activity in assay [4] was 105% (inactive). The fold change was 1.08 (inactive) and 0.946 (inactive) in assay [5] (stronger effect = lower value); 1.44 and 1.4 in assay [5] (setting [9]). Further, the cell count was 10500 and 9700 in assay [5] (setting [10]); 9770 and 10300 in assay [5] (setting [11]). In addition, the compound was called inactive in assay [6]. Moreover, the z-score in assay [7] is 0.635 (inactive) and 0.185 (inactive).
As to `C[N+]1(C)CCc2cc3c(cc2[C@H]1[C@@H]1OC(=O)c2c1ccc1c2OCO1)OCO3`, the period change in assay [1] was -0.02 h (inactive). Moreover, the inhibition in assay [2] was -3% (inactive). For the same compound, in assay [3], the fluorescence ratio (interference) was 1 (inactive). Further, the remaining activity is 123% (inactive) and 114% (inactive) in assay [4]; 119% (inactive) in assay [8].
`NC=Nc1ccc2[nH]c3c(c2c1)C[C@@]1(O)C2Cc4ccc(O)c5c4[C@@]1(CCN2CC1CC1)[C@H]3O5`: in assay [4], the remaining activity is 121% (inactive). For the same compound, the fold change in assay [5] (stronger effect = lower value) is 0.975 (inactive); in assay [5] (setting [9]), 1.22. In addition, the cell count in assay [5] (setting [10]) was determined as 9860; in assay [5] (setting [11]) it was 10100. Also, the z-score in assay [7] was -0.38 (inactive).
In the case of `COc1ccc(-n2nc(C(F)(F)F)cc2-c2ccc(Cl)cc2)cc1`, the period change in assay [1] is 0.125 h (inactive). The remaining activity in assay [4] was 119% (inactive); in assay [8], 109% (inactive). Moreover, the fold change in assay [5] (setting [12]) was 0.91 (inactive); in assay [5] (setting [9]), 0.729. Further, the cell count in assay [5] (setting [10]) stood at 7020; in assay [5] (setting [11]), 7710. Also, the z-score in assay [7] was -0.695 (inactive).
With `Cc1o[nH]c(=O)c1CC(N)C(=O)O` (configuration not stated), the period change in assay [1] was -0.03 h (inactive). The inhibition in assay [2] is -4% (inactive). The fluorescence ratio (interference) in assay [3] was 0.9 (inactive). The remaining activity in assay [4] is 111% (inactive) and 121% (inactive). Moreover, the fold change in assay [5] (setting [12]) is 0.968 (inactive) and 0.976 (inactive) and 0.969 (inactive); in assay [5] (setting [9]), 1.08 and 0.707 and 0.956. Besides, the cell count in assay [5] (setting [10]) is 10200 and 8490 and 9480; in assay [5] (setting [11]), 10500 and 8700 and 9780. The result in assay [6] was inactive. For the same compound, the z-score in assay [7] is 0.295 (inactive) and -0.475 (inactive) and -0.075 (inactive).
For `CC(=O)N1CC[N+](C)(C)CC1`, in assay [4], the remaining activity is 90.4% (inactive). The figures for the fold change in assay [5] (setting [12]) and in assay [5] (setting [9]) were 0.94 (inactive) and 0.788, respectively. Further, the figures for the cell count in assay [5] (setting [10]) and in assay [5] (setting [11]) were 9100 and 9680, respectively. Also, in assay [7], the z-score is 0.25 (inactive).
